Data on 40 compounds can be found in PubChem BioAssay.

For some assays here: Potency and affinity values are given separately. Calls of active or inactive are those of the source. A call without a number means that no potency is given here. Unless noted, the limit is not given here; nearly all actives have IC50 up to about 0.98 µM.

Tested on in the first assay: not listed separately
Put plainly: inhibition of 3D7 malaria parasite growth – strain 3D7 (AID 2306; call rule not given here). Particulars: P. falciparum 3D7 erythrocytic growth, LDH absorbance, 72 h; at 2 µM; active compounds read high.
Take `N#Cc1ccc(-c2ccc(C(=O)NCCCCN3CCC(c4nc5ccccc5[nH]4)CC3)cc2)cc1`: the growth inhibition is 92% (active).

Take `c1cncc(CCNCc2ccc(-c3ccc(CNC4Cc5ccccc5C4)cc3)cc2)c1`: the growth inhibition is 92% (active).

Consider `O=C(Nc1ccc(Cl)cc1)Nc1cccc(-c2cccc(-c3nc4ccccc4[nH]3)c2)c1`, for which the growth inhibition is 100% (active).

As for `Cc1cccc2[nH]c(-c3ccc(-c4ccc(CN5CCN(C6CCN(C)CC6)CC5)cc4)cc3)nc12`, the growth inhibition is 100% (active).

Regarding `CN(C)CCN(C)Cc1ccc(-c2cccc(NC(=O)c3ccc(Cl)cc3)c2)cc1`, the growth inhibition is 97% (active).

As for `O=C(Nc1cccc(-c2ccc(NCCCN3CCCC3)nc2)c1)c1ccccc1`, the growth inhibition is 100% (active).

In the case of `Cc1nnsc1C(=O)Nc1cccc(-c2cccc(-c3nc4ccc(F)cc4[nH]3)c2)c1`, the growth inhibition is 100% (active).

`COc1ccc2nccc([C@@H](O)CN3CCC(NCC(=O)Nc4cc(F)cc(F)c4)CC3)c2n1`: the growth inhibition is 89% (active).

Regarding `Cc1cc(N2CCCCC2)nc2ccc(NC(=O)c3cccc([N+](=O)[O-])c3)cc12`, the growth inhibition was 95% (active).

Regarding `O=S(=O)(c1cc(Cl)sc1Cl)N(CCC(O)(C(F)(F)F)C(F)(F)F)Cc1cccc(O)c1`, the growth inhibition was 98% (active).

Take `CC(=O)Nc1cc(C(=O)Nc2cccc(-c3cccc(-c4nc5ccc(C(F)(F)F)cc5[nH]4)c3)c2)ccc1C`: the growth inhibition is 97% (active).

In the case of `COC(=O)c1ccc(C2OC3(C(=O)c4ccccc4C3=O)C(OC)=C2Cl)cc1C(C)=O` (stereo not given), the growth inhibition is 99% (active).

Consider `Cc1ccc(S(=O)(=O)N2CCN(C(=O)c3cc(-c4cccs4)[nH]n3)CC2)c(C)c1`, for which the growth inhibition was 85% (active).

Take `O=C(NCCCN1CCOCC1)c1csc(Nc2ccc(Cl)c(Cl)c2)n1`: the growth inhibition was 92% (active).

With `CCCc1cc(Cc2cnc(N)nc2N)ccc1OCCCCCC(=O)OCC`, the growth inhibition was 97% (active).

As to `CC(=NNC(=S)Nc1ccccc1Cl)c1ccccn1`, the growth inhibition is 100% (active).

Take `O=C(Cn1c(CCc2cccc(F)c2F)nc(=O)c2cccnc21)N(Cc1ccc(-c2ccc(C(F)(F)F)cc2)cc1)C1CCN(C2CCOCC2)CC1`: the growth inhibition is 94% (active).

As to `CCn1c(-c2ccccc2)cc2nnc3ccccc3c21`, the growth inhibition was 92% (active).

On to `CCCc1ccc(S(=O)(=O)NC2CCN(c3ccnc(Nc4ccc(OC)cc4)n3)C2)cc1` (stereo not given), for which the growth inhibition was 89% (active).

As for `O=C(C=Cc1cccs1)Nc1ccc(-c2nc3ccccc3[nH]2)cc1`, the growth inhibition is 83% (active).

As for `O=C(CC1SC(N2N=C(c3cccs3)CC2c2ccccc2)=NC1=O)Nc1ccc(Cl)cc1` (stereo not given), the growth inhibition is 83% (active).

On to `O=C(NCc1ccc(Cl)c(Cl)c1)c1ccc(-c2nc3ccc(Cl)cc3[nH]2)cc1`, for which the growth inhibition was 96% (active).

As to `C=C[C@H]1CN(CCCCCCC)CC[C@H]1CC(=O)Nc1cnnc2ccc(OC)cc12`, the growth inhibition is 101% (active).

As to `O=C(Cc1ccc(NC(=O)c2ccc(O)c(-c3ccc(Cl)c(Cl)c3)c2)cc1)NCCc1ccc(Cl)c(Cl)c1`, the growth inhibition is 99% (active).

For `COc1cc2c(c(Cl)c1OC)CCN(Cc1ccccc1)CC2c1ccc(C(N)=O)cc1` (stereo not given), the growth inhibition is 97% (active).

Turning to `Clc1cnc2ccc3c(c2c1CCN1CCC(NCc2cc4c(cn2)OCCO4)CC1)OCCO3`, the growth inhibition was 92% (active).

In the case of `Cc1cccc2[nH]c(-c3cccc(-c4ccc(CNCCCN5CCCC5=O)cc4)c3)nc12`, the growth inhibition was 101% (active).

For the compound `Cc1nc2nc(N)nc(N)c2c(C)c1Cc1ccccc1`, the growth inhibition is 95% (active).

For `CC(C)(C)c1ccc(C(=O)Nc2cccc(Nc3c(C(=O)NCc4cccc(C(F)(F)F)c4)cnc4c(O)cccc34)c2)cc1`, the growth inhibition is 83% (active).

For `NCCCNc1nccc(N2CCc3ncnc(Nc4ccc(OCc5cccc(F)c5)c(Cl)c4)c3C2)n1`, the growth inhibition was 98% (active).

Turning to `COc1cc2nc(N3CCC(CNC(=O)c4cccc5cccnc45)CC3)nc(N)c2cc1OC`, the growth inhibition was 99% (active).

Turning to `S=C(Nc1cccc(Cl)c1)NC1CCN(c2ccnc3cc(Cl)ccc23)C1` (stereo not given), the growth inhibition was 100% (active).

With `Cc1cccc2[nH]c(-c3cccc(-c4ccc(NC(=O)C(=O)c5cccn5C)cc4)c3)nc12`, the growth inhibition is 101% (active).

As for `Cc1cc(N[C@@H](Cc2ccccc2)C(=O)NCc2cccc(F)c2)nc(Nc2ccccc2)n1`, the growth inhibition is 100% (active).

Take `CN1CCCN(Cc2ccc(-c3ccc(NC(=O)c4cccc(Cl)c4)cc3)cc2)CC1`: the growth inhibition was 95% (active).

For `CCS(=O)(=O)c1ccc(-c2cnc3[nH]cc(-c4ccc(N)cc4)c3c2)cc1`, the growth inhibition was 92% (active).

Take `CC(C)c1ccc(OCC(O)CN(CCN2CCOCC2)C(=O)Nc2ccc(Br)cc2)cc1` (stereo not given): the growth inhibition was 98% (active).

Turning to `CN1CCc2cc(Br)c(O)cc2C1Cc1ccccc1Cl` (stereo not given), the growth inhibition is 98% (active).

In the case of `OC1CCC(Nc2ccc3ncc(-c4ccc5ccccc5c4)n3n2)CC1` (stereo not given), the growth inhibition was 95% (active).

With `COc1ccc(Nc2cc(C)c3cc(NC(=O)c4ccncc4)ccc3n2)cc1`, the growth inhibition was 98% (active).

The target of the next assay is Calcium-dependent protein kinase 1 (Plasmodium falciparum (isolate 3D7)) (UniProt P62344). Put plainly: PfCDPK1 kinase inhibitors, biochemical, TCAMS library (AID 1159585).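 Also: inhibitors leave more ATP so luminescence rises with inhibition.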 As to conditions: recombinant PfCDPK1, Kinase-Glo ATP depletion luminescence. In general terms: Kinase-Glo reads ATP consumption through a luciferase reaction.
Calcium-dependent protein kinase 1 (Plasmodium falciparum (isolate 3D7)), sequence (P62344 whole entry, looked up): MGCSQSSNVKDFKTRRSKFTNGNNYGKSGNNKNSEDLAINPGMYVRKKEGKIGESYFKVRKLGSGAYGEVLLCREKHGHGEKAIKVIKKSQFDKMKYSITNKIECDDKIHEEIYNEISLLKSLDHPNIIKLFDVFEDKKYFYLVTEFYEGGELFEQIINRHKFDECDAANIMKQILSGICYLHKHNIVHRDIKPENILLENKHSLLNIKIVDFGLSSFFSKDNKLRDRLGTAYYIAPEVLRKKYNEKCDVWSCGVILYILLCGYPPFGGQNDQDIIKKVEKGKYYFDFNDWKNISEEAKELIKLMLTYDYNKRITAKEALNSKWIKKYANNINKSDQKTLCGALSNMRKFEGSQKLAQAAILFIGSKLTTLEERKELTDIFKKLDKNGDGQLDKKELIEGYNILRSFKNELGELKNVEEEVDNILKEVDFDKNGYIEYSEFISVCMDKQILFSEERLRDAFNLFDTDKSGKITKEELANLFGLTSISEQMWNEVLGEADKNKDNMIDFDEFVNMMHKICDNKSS
Consider `N#Cc1ccc(-c2ccc(C(=O)NCCCCN3CCC(c4nc5ccccc5[nH]4)CC3)cc2)cc1`, for which the result was inactive.

`c1cncc(CCNCc2ccc(-c3ccc(CNC4Cc5ccccc5C4)cc3)cc2)c1`: the outcome was inactive.

`O=C(Nc1ccc(Cl)cc1)Nc1cccc(-c2cccc(-c3nc4ccccc4[nH]3)c2)c1`: the result was inactive.

Consider `Cc1cccc2[nH]c(-c3ccc(-c4ccc(CN5CCN(C6CCN(C)CC6)CC5)cc4)cc3)nc12`, for which the outcome was inactive.

`CN(C)CCN(C)Cc1ccc(-c2cccc(NC(=O)c3ccc(Cl)cc3)c2)cc1`: the result was inactive.

Consider `O=C(Nc1cccc(-c2ccc(NCCCN3CCCC3)nc2)c1)c1ccccc1`, for which the outcome was inactive.

On to `Cc1nnsc1C(=O)Nc1cccc(-c2cccc(-c3nc4ccc(F)cc4[nH]3)c2)c1`, for which the outcome was inactive.

Take `COc1ccc2nccc([C@@H](O)CN3CCC(NCC(=O)Nc4cc(F)cc(F)c4)CC3)c2n1`: the outcome was inactive.

On to `Cc1cc(N2CCCCC2)nc2ccc(NC(=O)c3cccc([N+](=O)[O-])c3)cc12`, for which the result was inactive.

Consider `O=S(=O)(c1cc(Cl)sc1Cl)N(CCC(O)(C(F)(F)F)C(F)(F)F)Cc1cccc(O)c1`, for which the result was inactive.

For `CC(=O)Nc1cc(C(=O)Nc2cccc(-c3cccc(-c4nc5ccc(C(F)(F)F)cc5[nH]4)c3)c2)ccc1C`, the outcome was inactive.

As for `COC(=O)c1ccc(C2OC3(C(=O)c4ccccc4C3=O)C(OC)=C2Cl)cc1C(C)=O` (stereo not given), the outcome was inactive.

Take `Cc1ccc(S(=O)(=O)N2CCN(C(=O)c3cc(-c4cccs4)[nH]n3)CC2)c(C)c1`: the outcome was inactive.

With `O=C(NCCCN1CCOCC1)c1csc(Nc2ccc(Cl)c(Cl)c2)n1`, the outcome was inactive.

Regarding `CCCc1cc(Cc2cnc(N)nc2N)ccc1OCCCCCC(=O)OCC`, the outcome was inactive.

Turning to `CC(=NNC(=S)Nc1ccccc1Cl)c1ccccn1`, the outcome was inactive.

On to `O=C(Cn1c(CCc2cccc(F)c2F)nc(=O)c2cccnc21)N(Cc1ccc(-c2ccc(C(F)(F)F)cc2)cc1)C1CCN(C2CCOCC2)CC1`, for which the outcome was inactive.

Consider `CCn1c(-c2ccccc2)cc2nnc3ccccc3c21`, for which the result was inactive.

With `CCCc1ccc(S(=O)(=O)NC2CCN(c3ccnc(Nc4ccc(OC)cc4)n3)C2)cc1` (stereo not given), the outcome was inactive.

As for `O=C(C=Cc1cccs1)Nc1ccc(-c2nc3ccccc3[nH]2)cc1`, the outcome was inactive.

`O=C(CC1SC(N2N=C(c3cccs3)CC2c2ccccc2)=NC1=O)Nc1ccc(Cl)cc1` (stereo not given): the result was inactive.

Consider `O=C(NCc1ccc(Cl)c(Cl)c1)c1ccc(-c2nc3ccc(Cl)cc3[nH]2)cc1`, for which the result was inactive.

For the compound `C=C[C@H]1CN(CCCCCCC)CC[C@H]1CC(=O)Nc1cnnc2ccc(OC)cc12`, the outcome was inactive.

As to `O=C(Cc1ccc(NC(=O)c2ccc(O)c(-c3ccc(Cl)c(Cl)c3)c2)cc1)NCCc1ccc(Cl)c(Cl)c1`, the result was inactive.

`COc1cc2c(c(Cl)c1OC)CCN(Cc1ccccc1)CC2c1ccc(C(N)=O)cc1` (stereo not given): the result was inactive.

In the case of `Clc1cnc2ccc3c(c2c1CCN1CCC(NCc2cc4c(cn2)OCCO4)CC1)OCCO3`, the result was inactive.

Take `Cc1cccc2[nH]c(-c3cccc(-c4ccc(CNCCCN5CCCC5=O)cc4)c3)nc12`: the outcome was inactive.

On to `Cc1nc2nc(N)nc(N)c2c(C)c1Cc1ccccc1`, for which the outcome was inactive.

Consider `CC(C)(C)c1ccc(C(=O)Nc2cccc(Nc3c(C(=O)NCc4cccc(C(F)(F)F)c4)cnc4c(O)cccc34)c2)cc1`, for which the result was inactive.

With `NCCCNc1nccc(N2CCc3ncnc(Nc4ccc(OCc5cccc(F)c5)c(Cl)c4)c3C2)n1`, the outcome was inactive.

On to `COc1cc2nc(N3CCC(CNC(=O)c4cccc5cccnc45)CC3)nc(N)c2cc1OC`, for which the result was inactive.

For the compound `S=C(Nc1cccc(Cl)c1)NC1CCN(c2ccnc3cc(Cl)ccc23)C1` (stereo not given), the result was inactive.

For `Cc1cccc2[nH]c(-c3cccc(-c4ccc(NC(=O)C(=O)c5cccn5C)cc4)c3)nc12`, the outcome was inactive.

Regarding `Cc1cc(N[C@@H](Cc2ccccc2)C(=O)NCc2cccc(F)c2)nc(Nc2ccccc2)n1`, the outcome was inactive.

For `CN1CCCN(Cc2ccc(-c3ccc(NC(=O)c4cccc(Cl)c4)cc3)cc2)CC1`, the result was inactive.

As for `CCS(=O)(=O)c1ccc(-c2cnc3[nH]cc(-c4ccc(N)cc4)c3c2)cc1`, the outcome was inactive.

As for `CC(C)c1ccc(OCC(O)CN(CCN2CCOCC2)C(=O)Nc2ccc(Br)cc2)cc1` (stereo not given), the outcome was inactive.

Consider `CN1CCc2cc(Br)c(O)cc2C1Cc1ccccc1Cl` (stereo not given), for which the result was inactive.

With `OC1CCC(Nc2ccc3ncc(-c4ccc5ccccc5c4)n3n2)CC1` (stereo not given), the outcome was inactive.

On to `COc1ccc(Nc2cc(C)c3cc(NC(=O)c4ccncc4)ccc3n2)cc1`, for which the result was inactive.
